Shown are actives, neighbours in structure and some others; about 7.9% of the full set was active somewhere.
SW480 rereplic: induces DNA re-replication in SW480 colon adenocarcinoma cells | Potency, µM (doses to about 46.1 µM), most hits filed as activators | 340,000 compounds, 1.8% hits | SW480 DNA re-replication, Hoechst DNA content imaging, 48 h; note: nearly all actives have a fitted effect of over 55% in size
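Image-based DNA-content assay: after two days of treatment, nuclei were labelled with the DNA dye Hoechst and imaged, and hits were compounds raising the count of nuclei showing high fluorescence intensity.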
MCF10A rereplic: induces DNA re-replication in MCF 10a normal breast cells; MCF 10A DNA re-replication, Hoechst nuclear intensity, 48 h; Potency, µM (doses to about 46.1 µM), usual class: activators; 350,000 compounds, 2.9% hits; AID 624296; note: nearly all actives have a fitted effect of over 50% in size
KB-V1 cytotox: kills drug-selected multidrug resistant KB-V1 cells. Potency, µM (top dose mostly 46.1 µM), usual class: cytotoxic. KB-V1 MDR cells viability, CellTiter-Glo, 72 h. 400,000 compounds, 3.4% hits; note: nearly all actives have a fitted effect of over 60% in size
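Cells of the MDR subline KB-V1 are plated, dosed with compound at multiple concentrations, and incubated 72 h at 37 degrees C; CellTiter-Glo is then added and luminescence read after 10 min.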
KB-3-1 tox: KB-3-1 parental cell cytotoxicity; KB-3-1 viability, CellTiter-Glo ATP luminescence, 72 h; Potency, µM (titrated, usually from 46.1 µM), usual class: cytotoxic; 400,000 compounds, 1.4% hits; note: nearly all actives have a fitted effect of over 60% in size
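Luminescent ATP read-out (CellTiter-Glo) measures survival of drug-naive KB-3-1 cells after 72 h compound exposure at 37 °C. Titration series was screened from lowest to highest concentration, with DMSO vehicle plates as background controls.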
HT1080NT lethal: kills 2HG-producing HT-1080-NT fibrosarcoma cells. HT-1080-NT fibrosarcoma viability, CellTiter-Glo ATP luminescence, 48 h. 360,000 compounds, 1.6% hits. Potency, µM (top dose mostly 46.1 µM), most hits filed as cytotoxic. AID 686970;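 note: NT is the 2HG producing partner of a matched IDH1 knockdown line; nearly all actives have a fitted effect of over 55% in size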
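750 cells/well, RPMI + 5% FBS; 2 h settle, compound pin-transfer, 48 h at 37 degrees C. CellTiter-Glo 10 min RT, luminescence. Normalized to DMSO and media-only wells.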
HT1080 IDH1KD tx: kills HT-1080 cells with IDH1 knockdown | HT-1080 IDH1 knockdown viability, ATP luminescence, 48 h | Potency, µM (top dose mostly 46.1 µM), actives largely listed as cytotoxic | 360,000 compounds, 2% hits | AID 686971
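Viability of IDH1-knockdown HT-1080 fibrosarcoma cells was assessed by CellTiter-Glo after 48 h at 37 °C with titrated compound; concentration-effect curves were classified by fit quality and response size.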
Hits are given with their value; n = inactive; u = inconclusive; x = no result given; [ ] = remark or other dose. Calls come from the whole dose curve; as a rule, active = well fitted curve in the direction sought with a large enough effect; inconclusive = small, poorly fitted or top-dose-only effect, or another doubt; inactive = no such curve, though single readings can be large; an effect the other way counts as inactive or inconclusive.

SMILES	SW480 rereplic	MCF10A rereplic	KB-V1 cytotox	KB-3-1 tox	HT1080NT lethal	HT1080 IDH1KD tx
COc1ccccc1OCCn1c(=O)sc2ccccc21	n	n	14.6µM	n	n	n
O=C(Nc1ccc2nc3n(c(=O)c2c1)CCCC3)c1cc([N+](=O)[O-])ccc1F	15µM	15µM	16µM	n	n	u
COc1cc(C(=O)N2CCCc3ccccc32)cc(OC)c1OC	u	10µM	u	u	u	u
COc1cccc(C2CC(=O)Nc3cc4c(cc32)CCC4)c1 (configuration not stated)	8.2µM	5.17µM	5.8µM	7.31µM	23.1µM	25.9µM
COc1ccc(Cn2c(=O)cc(N)n(-c3ccccc3C)c2=O)cc1	15µM	u	n	u	21µM	16µM
CC1=C(C(=O)Nc2cccnc2)C(c2cccc(Br)c2)n2nc(SCc3ccccc3)nc2N1 (configuration not stated)	x	x	n	n	x	x
Cc1cccc(C(=O)NCCc2nc3ccccc3n2Cc2ccc(Cl)cc2)c1	x	x	10µM	u	x	x
O=C(O)C1C=CC(C(=O)O)c2ccccc21 (configuration not stated)	x	x	n	n	n	n
Fc1ccccc1CSc1nnc(-c2cnccn2)n1Cc1ccco1	n	n	18µM	n	n	n
O=C(Nc1ccc(NC(=O)c2cccc([N+](=O)[O-])c2)cc1)c1cccc([N+](=O)[O-])c1	n	n	n	n	n	n
O=C(c1cc2ccccc2cc1O)N1CCCC(C(F)(F)F)C1 (configuration not stated)	n	u	n	n	n	n
Cc1c(Cl)cccc1NS(=O)(=O)c1ccccc1	n	n	18µM	n	n	u
Cc1cc(Cl)c(S(=O)(=O)Nc2cc(S(=O)(=O)N3CCOCC3)ccc2F)cc1OCC(N)=O	n	0.651µM	n	n	n	n
COc1ccc(-n2c(=S)[nH]c3cc(C(=O)NCc4ccco4)ccc3c2=O)cc1OC	n	n	n	n	n	n
COc1cc(C2c3cc4c(cc3OC(N3CCCCC3)C2C)OCO4)cc(OC)c1O (configuration not stated)	u	u	u	u	n	n
Cc1cc(C)n(CC(=O)Nc2cc(F)ccc2F)c(=O)c1C#N	x	x	n	n	x	x
CCOc1ccc(NC(=O)CSc2ccc(-c3ccco3)nn2)cc1	n	n	n	n	n	n
CCCn1c(C(O)c2ccc(C)cc2)nc2ccccc21 (configuration not stated)	n	u	n	n	n	n
O=C(Nc1ccc(OCC(F)(F)C(F)F)c(C(F)(F)F)c1)c1ccccc1O	u	12µM	u	u	16µM	13µM
CCCCCCC(=O)N/N=C/c1ccc(Br)cc1	u	u	n	n	n	n
CC(=O)Nc1ccc(S(=O)(=O)Nc2nc3ccccc3nc2Nc2cccc(O)c2)cc1	n	n	n	n	n	n
Cc1ccnc(NC(=O)c2ccc3c(c2)NC(=O)C(C)S3)c1 (configuration not stated)	n	n	n	18.4µM	n	n
COc1cc(C(=O)Nc2cc3c(cc2C)n(C)c(=O)c(=O)n3C)cc(OC)c1OC	x	x	n	n	x	x
CCOC(=O)N1CCC(n2c(SCC(=O)OCc3ccccc3)nc3ccsc3c2=O)CC1	n	n	n	n	n	n
COc1cccc(C(N)c2nc(-c3csc4ccccc34)cs2)c1 (configuration not stated)	x	x	8.2µM	7.31µM	u	u
SMILES	SW480 rereplic	MCF10A rereplic	KB-V1 cytotox	KB-3-1 tox	HT1080NT lethal	HT1080 IDH1KD tx
O=C(NNC(=O)c1ccc(SCC2CCCO2)c([N+](=O)[O-])c1)c1ccc(Cl)c([N+](=O)[O-])c1 (configuration not stated)	n	u	n	n	u	u
Cn1cnnc1SCC(=O)Nc1ccc(Cl)cc1	n	n	n	n	n	n
C[C@]12CCC(=O)C=C1CC[C@@H]1[C@@H]2CC[C@@]2(C)[C@H]1CC[C@@]21CCC(=O)O1	n	n	n	n	n	n
O=C(CSc1nc2c([nH]c3ccccc32)c(=O)n1-c1ccc(Cl)cc1)NCc1ccccc1	x	x	n	n	x	x
O=C(Nc1ccncc1)C1c2ccccc2Oc2ccccc21	n	n	14.6µM	n	n	n
CC(=O)Nc1ccc(NC(=O)c2ccc(NS(=O)(=O)c3cc(C(C)(C)C)cc(C)c3C)cc2)cc1	n	18µM	n	n	u	u
COc1ccc(-c2csc(C(C)(O)c3cccc(OC)c3)n2)cc1 (configuration not stated)	x	x	u	n	n	u
CN(C1CCCCC1)S(=O)(=O)c1ccc(NC(=S)NC(=O)c2cccs2)cc1	u	n	u	u	2.5µM	7.9µM
O=C(COc1ccc([N+](=O)[O-])cc1)NNC(=O)Nc1ccccc1F	n	n	n	n	4.1µM	3.7µM
CN1CCN(c2ccc(NC(=O)COc3ccc4ccccc4c3)cc2)CC1	u	16.4µM	u	n	n	n
CC(C)(C)C(=O)NC(=S)NNC(=O)C(c1ccccc1)c1ccccc1	u	n	u	u	18µM	12µM
CCN(CCNC(=O)c1ccc(CSc2nc3ccncc3[nH]2)cc1)c1ccccc1	n	u	n	n	n	n
CCSc1nnc(NC(=O)CSc2nnc(Cc3cccn3C)n2CCc2ccccc2)s1	n	n	8.2µM	n	n	n
COc1cccc(CNC(=O)[C@@H]2CCCN2C(=O)[C@H]2CCCCN2C(=O)c2cccc3ccccc23)c1	x	x	n	n	n	n
Cc1ccc(C(=O)c2oc3ccccc3c2NC(=O)COc2ccc(C(C)C)cc2)cc1	x	x	u	n	x	x
Cc1ccc(N(CC(=O)Nc2ccc(C)c(F)c2)S(=O)(=O)c2c(C)n[nH]c2C)cc1	x	x	n	n	x	x
CCn1c(=O)n(CC)c2cc(N3CCCCC3)c(NC(=O)Nc3ccccc3C(F)(F)F)cc21	x	x	n	n	x	x
CCCSc1ccc(-c2nn(-c3ccccc3)cc2/C=C(/C#N)C(=O)NCCCOC)cc1	4.1µM	n	u	n	n	n
COc1cc(/C=C2\SC(=O)NC2=O)ccc1Oc1ccc([N+](=O)[O-])cc1[N+](=O)[O-]	n	20.6µM	n	n	n	u
Cc1c(C(=O)O)sc2nc(/C=C/c3ccccc3OC(F)F)[nH]c(=O)c12	23.1µM	25.9µM	n	n	n	n
N#CCC(=O)NN	n	n	x	x	x	x
OC(C1=CC(=Cc2ccncc2)c2ccccc21)c1ccncc1 (configuration not stated)	n	n	u	n	3.26µM	n
Nc1cccc2c1C(=O)N(C(=O)/C=C/c1cccc(Br)c1)C2=O	u	21µM	u	n	u	u
